In PubChem BioAssay (NCATS):
Records with an inconclusive call do not appear. Entries that show only a call come without a potency. The source made the active and inactive calls. Calls follow the shape of the dose curve; as a rule, active = well fitted curve in the direction sought with a large enough effect; inconclusive = small, poorly fitted or top-dose-only effect, or another doubt; inactive = no such curve, though single readings can be large; an effect the other way counts as inactive or inconclusive.

Molecular target: Cytochrome P450 3A7 (Homo sapiens) (UniProt P24462)
Sequence (P24462 whole entry, looked up): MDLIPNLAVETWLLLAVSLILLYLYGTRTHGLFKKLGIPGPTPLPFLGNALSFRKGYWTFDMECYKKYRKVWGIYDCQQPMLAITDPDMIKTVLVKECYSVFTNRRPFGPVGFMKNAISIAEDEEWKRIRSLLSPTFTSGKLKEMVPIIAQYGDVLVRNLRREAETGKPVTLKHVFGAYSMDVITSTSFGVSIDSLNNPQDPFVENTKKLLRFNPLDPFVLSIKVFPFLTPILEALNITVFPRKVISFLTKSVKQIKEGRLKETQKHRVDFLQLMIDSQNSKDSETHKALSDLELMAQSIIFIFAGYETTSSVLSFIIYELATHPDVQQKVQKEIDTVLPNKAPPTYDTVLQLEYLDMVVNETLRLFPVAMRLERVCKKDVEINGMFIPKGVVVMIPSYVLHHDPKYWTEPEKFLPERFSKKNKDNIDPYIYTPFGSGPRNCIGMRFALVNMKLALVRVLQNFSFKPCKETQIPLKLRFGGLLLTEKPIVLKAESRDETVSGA
Assay: Cytochrome P450 family 3 subfamily A member 7 (CYP3A7) small molecule antagonists: luciferase biochemical qHTS assay (AID 1963596)
Conditions: P450-Glo CYP3A7 enzyme luminescence, 1 h; series mostly up to 57.4 µM
Method in brief: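 P450-Glo luminescent assay: CYP3A7 enzyme converts a proluciferin substrate to luciferin, detected by luciferase reagent; light proportional to activity. Compounds in DMSO preincubated 10 min with enzyme-substrate mix at room temperature, then NADPH regeneration added for 1 h.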
Also: nearly all actives have a fitted effect of over 40% in size.

Row | Structure (SMILES) | Potency | activity change, negative = inhibition
1 | CCCCCC[C@@H](CCC)C(=O)O | inactive | 
2 | CC1CN(c2cc3c(cc2F)c(=O)c(C(=O)O)cn3-c2ccc(F)cc2F)CCN1 (stereo not drawn) |  | 17% [at 4.83 µM] (inactive)
3 | CCCNC(C)C(=O)Nc1c(C)csc1C(=O)OC (stereo not drawn) | inactive | 
4 | CN(C)CCN1CCN(c2cccc(Cl)c2)C1=O | inactive | 
5 | C[C@@H]1CN(c2c(F)c(F)c3c(=O)c(C(=O)O)cn(C4CC4)c3c2F)C[C@H](C)N1 | inactive | 
6 | Nc1ncnc2c1ncn2[C@@H]1O[C@H](COP(=O)(O)O)[C@@H](O)[C@H]1O | inactive | 
7 | CCOc1cc(OCC)c(C(=O)CCC(=O)O)cc1OCC | inactive | 
8 | NC(N)=NC(N)=NCCc1ccccc1 | inactive | 
9 | COc1cc2c3cc1Oc1cc(ccc1O)C[C@@H]1c4c(cc(OC)c(O)c4Oc4ccc(cc4)C[C@@H]3N(C)CC2)CC[N+]1(C)C | inactive | 
10 | COc1cc(C(=O)N2CCOCC2)cc(OC)c1OC | inactive | 
11 | CCN1CCN(Cc2ccc(NC(=O)Nc3ccc(Oc4cc(NC)ncn4)cc3)cc2C(F)(F)F)CC1 | inactive | 
12 | Nc1ccc(C(=O)O)cc1 | inactive | 
13 | CCOC(=O)[C@H](CCc1ccccc1)N[C@@H](C)C(=O)N1C(=O)N(C)C[C@H]1C(=O)O | inactive | 
14 | CCC(C(=O)O)c1ccc(N2Cc3ccccc3C2=O)cc1 (stereo not drawn) | inactive | 
15 | Nc1nc2ncc(CNc3ccc(C(=O)N[C@@H](CCC(=O)O)C(=O)O)cc3)nc2c(=O)[nH]1 | inactive | 
16 | OC1(c2ccccc2)CCNCC1 | inactive | 
17 | CCOC(=O)c1ccc(NC(=O)CN2CCCCC2)cc1 | inactive | 
19 | CC(=O)OC[C@H]1O[C@@H](n2ncc(=O)[nH]c2=O)[C@H](OC(C)=O)[C@@H]1OC(C)=O | inactive | 
20 | CC(CC(C#N)(c1ccccc1)C(C)C)N(C)C (stereo not drawn) | inactive | 

Row | Structure (SMILES) | Potency | activity change, negative = inhibition
21 | OC[C@H]1O[C@H](O[C@]2(CCl)O[C@H](CCl)[C@@H](O)[C@@H]2O)[C@H](O)[C@@H](O)[C@H]1Cl | inactive | 
22 | CCCCC(O)/C=C(C)/C=C/C=C/C(=O)N1CCCC1=O (stereo not drawn) | inactive | 
23 | CCCCCCCCOc1ccc(C(=O)c2ccccc2)c(O)c1 | inactive | 
24 | CCN(CC)CC1CCCCN1CC(=O)N1c2ccccc2C(=O)Nc2cccnc21 (stereo not drawn) | inactive | 
25 | OC[C@H]1O[C@@H]2O[C@H]3[C@H](O)[C@@H](O)[C@@H](O[C@H]4[C@H](O)[C@@H](O)[C@@H](O[C@H]5[C@H](O)[C@@H](O)[C@@H](O[C@H]6[C@H](O)[C@@H](O)[C@@H](O[C@H]7[C@H](O)[C@@H](O)[C@@H](O[C@H]8[C@H](O)[C@@H](O)[C@@H](O[C@H]1[C@H](O)[C@H]2O)O[C@@H]8CO)O[C@@H]7CO)O[C@@H]6CO)O[C@@H]5CO)O[C@@H]4CO)O[C@@H]3CO | inactive | 
26 | CCCCCC(N)=O | inactive | 
27 | C[N+](C)(C)CC(O)CC(=O)[O-] (stereo not drawn) | inactive | 
28 | NC(CO)(CO)CO | inactive | 
29 | Cc1onc(-c2ccccc2)c1C(=O)Cl | inactive | 
30 | CC(=O)N[C@@H](CCC(=O)O)C(=O)O | inactive | 
31 | NS(=O)(=O)c1cc(C(=O)O)cc(N2CCCC2)c1Oc1ccccc1 | inactive | 
32 | CN1C[C@@H]2C[C@H]1CN2c1cc2c(cc1F)c(=O)c(C(=O)O)cn2C1CC1 | inactive | 
33 | Cc1ccc(S(=O)(=O)NC(=O)NC2CCCCC2)cc1 | inactive | 
34 | C[C@H](NC(CCc1ccccc1)C(=O)O)C(=O)N1CCC[C@H]1C(=O)O (stereo partly drawn) | inactive | 
35 | CC(=O)N[C@@H](Cc1ccc(O)cc1)C(=O)O | inactive | 
36 | CCOc1ccccc1OCC1CNCCO1 (stereo not drawn) | inactive | 
37 | O=C(O)CCC(=O)OC[C@@H](NC(=O)C(Cl)Cl)[C@H](O)c1ccc([N+](=O)[O-])cc1 | inactive | 
38 | COc1ccc(CN(CCN(C)C)c2ccccn2)cc1 | inactive | 
39 | N#CSCC(=O)O | inactive | 

System: not listed separately
Assay: Viability qHTS for spleen associated tyrosine kinase inhibitor (SYKi) naive MV4-11 cells (AID 1963823); also: potency is read from the fitted curve at half-maximal effect
Conditions: MV4-11 AML viability, CellTiter-Glo luminescence, 72 h; series mostly up to 45 µM
Method in brief: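 CellTiter-Glo luminescence, 10 min room-temperature incubation, gave viability. Cells: naive MV4-11 (500/well), treated 72 hr at 37 C, 5% CO2.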

Row | Structure (SMILES) | Potency | viability (% of control)
40 | CCCCCC[C@@H](CCC)C(=O)O | inactive | 
41 | CC1CN(c2cc3c(cc2F)c(=O)c(C(=O)O)cn3-c2ccc(F)cc2F)CCN1 (stereo not drawn) |  | 91.3% [at 4.97 µM] (inactive)
42 | CCCNC(C)C(=O)Nc1c(C)csc1C(=O)OC (stereo not drawn) | inactive | 
43 | CN(C)CCN1CCN(c2cccc(Cl)c2)C1=O | inactive | 
44 | C[C@@H]1CN(c2c(F)c(F)c3c(=O)c(C(=O)O)cn(C4CC4)c3c2F)C[C@H](C)N1 | inactive | 
45 | Nc1ncnc2c1ncn2[C@@H]1O[C@H](COP(=O)(O)O)[C@@H](O)[C@H]1O | inactive | 
46 | CCOc1cc(OCC)c(C(=O)CCC(=O)O)cc1OCC | inactive | 
47 | NC(N)=NC(N)=NCCc1ccccc1 | 11.8 µM (active) | 
48 | COc1cc2c3cc1Oc1cc(ccc1O)C[C@@H]1c4c(cc(OC)c(O)c4Oc4ccc(cc4)C[C@@H]3N(C)CC2)CC[N+]1(C)C | inactive | 
49 | COc1cc(C(=O)N2CCOCC2)cc(OC)c1OC | inactive | 
50 | CCN1CCN(Cc2ccc(NC(=O)Nc3ccc(Oc4cc(NC)ncn4)cc3)cc2C(F)(F)F)CC1 | inactive | 
51 | Nc1ccc(C(=O)O)cc1 | inactive | 
52 | CCOC(=O)[C@H](CCc1ccccc1)N[C@@H](C)C(=O)N1C(=O)N(C)C[C@H]1C(=O)O | inactive | 
53 | CCC(C(=O)O)c1ccc(N2Cc3ccccc3C2=O)cc1 (stereo not drawn) | inactive | 
54 | Nc1nc2ncc(CNc3ccc(C(=O)N[C@@H](CCC(=O)O)C(=O)O)cc3)nc2c(=O)[nH]1 | inactive | 
55 | OC1(c2ccccc2)CCNCC1 | inactive | 
56 | CCOC(=O)c1ccc(NC(=O)CN2CCCCC2)cc1 | inactive | 
58 | CC(=O)OC[C@H]1O[C@@H](n2ncc(=O)[nH]c2=O)[C@H](OC(C)=O)[C@@H]1OC(C)=O | inactive | 
59 | CC(CC(C#N)(c1ccccc1)C(C)C)N(C)C (stereo not drawn) | inactive | 

Row | Structure (SMILES) | Potency | viability (% of control)
60 | OC[C@H]1O[C@H](O[C@]2(CCl)O[C@H](CCl)[C@@H](O)[C@@H]2O)[C@H](O)[C@@H](O)[C@H]1Cl | inactive | 
61 | CCCCC(O)/C=C(C)/C=C/C=C/C(=O)N1CCCC1=O (stereo not drawn) | inactive | 
62 | CCCCCCCCOc1ccc(C(=O)c2ccccc2)c(O)c1 | inactive | 
63 | CCN(CC)CC1CCCCN1CC(=O)N1c2ccccc2C(=O)Nc2cccnc21 (stereo not drawn) | inactive | 
64 | OC[C@H]1O[C@@H]2O[C@H]3[C@H](O)[C@@H](O)[C@@H](O[C@H]4[C@H](O)[C@@H](O)[C@@H](O[C@H]5[C@H](O)[C@@H](O)[C@@H](O[C@H]6[C@H](O)[C@@H](O)[C@@H](O[C@H]7[C@H](O)[C@@H](O)[C@@H](O[C@H]8[C@H](O)[C@@H](O)[C@@H](O[C@H]1[C@H](O)[C@H]2O)O[C@@H]8CO)O[C@@H]7CO)O[C@@H]6CO)O[C@@H]5CO)O[C@@H]4CO)O[C@@H]3CO | inactive | 
65 | CCCCCC(N)=O | inactive | 
66 | C[N+](C)(C)CC(O)CC(=O)[O-] (stereo not drawn) | inactive | 
67 | NC(CO)(CO)CO | inactive | 
68 | Cc1onc(-c2ccccc2)c1C(=O)Cl | inactive | 
69 | CC(=O)N[C@@H](CCC(=O)O)C(=O)O | inactive | 
70 | NS(=O)(=O)c1cc(C(=O)O)cc(N2CCCC2)c1Oc1ccccc1 | inactive | 
71 | CN1C[C@@H]2C[C@H]1CN2c1cc2c(cc1F)c(=O)c(C(=O)O)cn2C1CC1 | inactive | 
72 | Cc1ccc(S(=O)(=O)NC(=O)NC2CCCCC2)cc1 | inactive | 
73 | C[C@H](NC(CCc1ccccc1)C(=O)O)C(=O)N1CCC[C@H]1C(=O)O (stereo partly drawn) | inactive | 
74 | CC(=O)N[C@@H](Cc1ccc(O)cc1)C(=O)O | inactive | 
75 | CCOc1ccccc1OCC1CNCCO1 (stereo not drawn) | inactive | 
76 | O=C(O)CCC(=O)OC[C@@H](NC(=O)C(Cl)Cl)[C@H](O)c1ccc([N+](=O)[O-])cc1 | inactive | 
77 | COc1ccc(CN(CCN(C)C)c2ccccn2)cc1 | 16.8 µM (active) | 
78 | N#CSCC(=O)O | inactive | 
